Assay outcomes: PubChem, National Center for Advancing Translational Sciences (NCATS)
VP16 counter = inhibits Gal4-VP16 luciferase reporter, ROR gamma counter-screen; Drosophila S2 Gal4-VP16 UAS-luciferase, luminescence, 20 h; Potency, µM (doses to about 53.6 µM), actives largely listed as inhibitors; 310,000 tested, 3.5% active; AID 2546;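 also: Gal4-VP16 expression switched on by copper sulfate through the metallothionein promoter; nearly all actives have a fitted effect of over 50% in size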
RORg inh = inhibitors of mouse ROR gamma transcriptional activity. Drosophila S2 Gal4-RORgamma UAS-luciferase reporter, 20 h. Potency, µM (series often up to 53.6 µM), usual class: inhibitors. 310,000 tested, 5.4% active. AID 2551; also: nearly all actives have a fitted effect of over 60% in size
Target sequence (P51450 whole entry, looked up, the tested form may be a part): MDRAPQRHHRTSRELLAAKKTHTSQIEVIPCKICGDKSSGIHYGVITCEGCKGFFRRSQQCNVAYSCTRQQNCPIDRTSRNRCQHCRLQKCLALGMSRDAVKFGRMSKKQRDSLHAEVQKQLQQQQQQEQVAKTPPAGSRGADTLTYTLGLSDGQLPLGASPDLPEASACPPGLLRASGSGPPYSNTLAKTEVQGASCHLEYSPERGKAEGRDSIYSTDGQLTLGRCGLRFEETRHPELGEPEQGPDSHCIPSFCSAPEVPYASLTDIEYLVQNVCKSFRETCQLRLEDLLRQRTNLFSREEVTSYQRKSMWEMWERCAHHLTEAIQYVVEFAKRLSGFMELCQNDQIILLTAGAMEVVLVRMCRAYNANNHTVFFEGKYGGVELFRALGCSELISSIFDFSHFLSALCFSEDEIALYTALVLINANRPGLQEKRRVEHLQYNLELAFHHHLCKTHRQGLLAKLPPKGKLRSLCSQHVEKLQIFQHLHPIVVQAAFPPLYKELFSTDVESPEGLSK
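Schneider cells (Drosophila), stable Gal4 DBD–ROR gamma + UAS-luc; 1 hr cmpd preincubation; Cu2+ induction 700 uM final; 20 hr ambient; luminescence.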
Luc counter = counter-screen: inhibitors of Kinase-Glo firefly luciferase | Potency, µM (top dose mostly 38.3 µM), most hits filed as inhibitors | 200,000 tested, 0.28% active | Kinase-Glo luciferase, ATP luminescence, 8 min; also: nearly all actives have a fitted effect of over 60% in size
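Substrate mix (final 50 mM imidazole pH 7.2, 50 mM KCl, 7 mM MgCl2, 10 uM ATP, 0.01% Tween 20, 0.05% BSA) plus pin-tool compound, then Kinase-Glo detection mix; 8 min ambient, luminescence read.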
Hits are given with their value; . = inactive; ? = inconclusive; / = not tested or not shown; [ ] = dose if it differs, or a comment. Rows were chosen to be rich in hits. Some 6.4% of all compounds tested hit in one or more screens of this group. Calls follow the shape of the dose curve; as a rule, active = well fitted curve in the direction sought with a large enough effect; inconclusive = small, poorly fitted or top-dose-only effect, or another doubt; inactive = no such curve, though single readings can be large; an effect the other way counts as inactive or inconclusive.

SMILES	VP16 counter	RORg inh	Luc counter
CCOc1cc(NC(=O)c2cnccn2)c(OCC)cc1NC(=O)c1cccc(F)c1	.	.	.
Cc1ccc2c(c1)N=C(c1ccccc1)CC(C(Cl)Cl)=N2	?	11.2µM	/
COC(=O)N1C(=O)[C@](c2ccccc2)(C2CCCCC2)N1C(=O)OC	?	.	/
CCOC(=O)c1csc(NC(=O)c2ccc(C#N)cc2)n1	.	.	.
CCCc1ccc(C(=O)NNC(=O)c2ccc(Br)cc2)cc1	.	.	.
COc1cccc(CNC(=O)CCC2CCCN(C(=O)c3cccnc3SC)C2)c1 (stereo not drawn)	.	?	/
CCn1ncc(Br)c1C(=O)Nc1ccc(F)c([N+](=O)[O-])c1	.	.	.
S=c1[nH]nc(-c2cccs2)n1/N=C/c1cn(-c2ccccc2)nc1-c1ccccc1	.	.	/
CCCCCCCCC(=O)N/N=C/c1ccccn1	.	.	.
CC1CCN(S(=O)(=O)c2cc([N+](=O)[O-])ccc2Cl)CC1	.	.	.
O=C(CCN1C(=O)c2ccccc2C1=O)NC(=S)Nc1cccc(Cl)c1	?	11µM	.
COc1cccc(C2C3=C(N=c4s/c(=C\c5ccc(OCC(=O)O)cc5)c(=O)n42)c2ccccc2CC3)c1 (stereo not drawn)	.	.	/
CCCn1c(NC(=O)c2ccc(F)cc2)nc2ccccc21	2.51µM	0.316µM	.
NC(=O)c1ccc(N2CCC(C(N)=O)CC2)c([N+](=O)[O-])c1	.	.	/
CCOC(=O)C1CCN(C(=O)c2cc(COc3ccc(F)cc3F)on2)CC1	.	.	/
S=C(NCc1ccncc1)Nc1ccc(Cl)cc1Cl	.	.	.
Cc1cc(C(=O)Nc2ccc(OCc3ccccc3)cc2)c(C)o1	?	?	11µM
O=C(CSc1ccccn1)N/N=C/c1ccccc1[N+](=O)[O-]	?	.	.
Cc1nn(-c2ccccc2)c(N)c1N=Nc1ccc2ccccc2c1	.	1.1µM	.
CC1CCCCN1c1ncnc(N)c1[N+](=O)[O-] (stereo not drawn)	.	.	.
CN(C)/C=C/C(=O)c1ccc(Cl)cc1	.	?	.
COc1cc(=O)n(C)c2ccccc12	.	13µM	.
CCC(=O)N1CCc2cc(S(=O)(=O)Nc3ccccc3C)ccc21	.	.	/
Cc1cccc(NC(=S)N(CCCN2CCOCC2)Cc2ccccn2)c1	.	.	.
CN(C)c1ccc(/C=N/NC(=O)c2cc(=O)[nH]c3ccccc23)cc1	.	.	/
SMILES	VP16 counter	RORg inh	Luc counter
CCN(c1ccccc1)S(=O)(=O)c1cccc(C(=O)Nc2ccc(C)cn2)c1	.	.	/
COCCCNC(=O)Cc1c(C)c2cc3c(cc2oc1=O)OC(C)(C)CC3	.	.	/
O=C(O)/C=C(/C(=O)O)[C@]12CCN3CC4=CCO[C@@H]5CC(=O)N[C@@H]1C5[C@H]4C[C@H]32 (stereo partly drawn)	/	/	.[7.66 µM]
COc1ccc(N/N=C(/C(C)=O)N2CCCc3ccccc32)cc1	.	.	/
CC1(C)OC[C@@H]2O[C@@]3(C(=O)O)OC(C)(C)O[C@@H]3[C@@H]2O1	.	.	/
COc1ccc(-c2csc(NC(=O)COC(=O)c3ccco3)n2)cc1	?	.	.
COCc1nnc(NC(=O)c2ccc(S(=O)(=O)N(C)c3ccccc3)cc2)o1	2.5µM	1.6µM	.
CCn1c(NC(=O)c2cccc(Cn3cc(Cl)cn3)c2)nc2ccccc21	2µM	2.8µM	.
Fc1ccccc1-c1csc(=Nc2cccnc2)n1CC1CCCO1 (stereo not drawn)	7.08µM	?	.
COc1cccc(CN(C)C(=S)Nc2ccc(C)c(C)c2)c1	.[10 µM]	11µM	.
COc1ccc(N2CCN(c3nc4ccccc4n3CC(=O)c3ccccc3)CC2)cc1	.	?	/
COc1ccc(N2C(=O)C(F)(F)C2c2ccc(C)cc2)cc1OC (stereo not drawn)	.	.	.
O=C(CNC(=O)C1COc2ccccc2O1)N/N=C\c1cccc(O)c1 (stereo not drawn)	.	.	.
O=[N+]([O-])c1cccc(OCC(O)CN2CCN(S(=O)(=O)c3cc(Cl)ccc3Cl)CC2)c1 (stereo not drawn)	.	.	/
COc1ccc(-n2c(N)c(C(=O)NCC3CCCO3)c3nc4ccccc4nc32)c(OC)c1 (stereo not drawn)	.	.	.
COc1ccc2c(OC)cc(=O)n(C)c2c1	.	.	.
CCOC(=O)c1cnc(-n2nc(C)cc2C)nc1Nc1cccc(C(=O)O)c1	.	.[10 µM]	.
N#Cc1ccccc1NC(=S)NC(=O)c1cccs1	.	.	/
COC(=O)c1ccc2nc(NC(=O)C3CCCCC3)sc2c1	.	.	.
CCCC(=O)N(C1CC(C)C(C#N)(C#N)C1(C#N)C#N)N(C)C (stereo not drawn)	.	.	/
Cc1ccc2oc(C(=O)NC3CCS(=O)(=O)C3)cc(=O)c2c1 (stereo not drawn)	.	.	/
COc1cc(/C=N/NC(=S)N/N=C/c2cc(OC)c(OC)c(OC)c2)cc(OC)c1OC	4µM	?	.
CC(C)(C)SCCNS(=O)(=O)c1ccc(C#N)cc1	.	.	/
NNC(=S)NCc1ccccc1	10µM	2.82µM	/
Cc1cc(C)cc(N=Cc2ccc([N+](=O)[O-])s2)c1	18µM	?	.
SMILES	VP16 counter	RORg inh	Luc counter
CS(=O)(=O)c1cnc2c(-c3ccsc3)cnn2c1N	.	?	.
O=C(CCCN1C(=O)/C(=C\c2cccc(Br)c2)SC1=S)Nc1cccnc1	.	.	.
CCN(CC)S(=O)(=O)c1ccc(C(=O)O)cc1	.	.	/
CCc1ccc(-c2nc(CSCC(=O)NCc3ccco3)c(C)o2)cc1	2µM	0.4µM	.
CCCn1c(-c2ccc(F)cc2)nc2c(NC(C)CN(C)C)nc(C)nc21 (stereo not drawn)	.	.	.
COc1ccc(C(C(=O)Nc2ccc(C(C)C)cc2)N(Cc2ccco2)C(=O)CC2NC(=O)NC2=O)cc1 (stereo not drawn)	.[10 µM]	?	.
COc1ccccc1C(=O)NNC1=C(C(=O)C(F)(F)F)CCC1	5µM	0.56µM	.
NC(=O)CC(NC(=O)c1ccc(Cl)cc1)C(=O)NCCc1ccc(S(N)(=O)=O)cc1 (stereo not drawn)	.	.	/
CCN(CC)C(=O)C1CCN(Cc2ccc(OCc3ccccc3)c(OC)c2)CC1	.	.	/
O=C(CCCN1C(=O)/C(=C/c2ccccc2)SC1=S)NCCCn1ccnc1	4.5µM	5µM	/
O=c1c2ccccc2[nH]c(=S)n1CCN1CCCC1	.	.	.
COC(=O)CCSCc1cn2cc(Cl)ccc2n1	?	6.3µM	.
COc1ccc(CN(C(=O)Cn2nnc(-c3ccc(C)o3)n2)C(C(=O)NCC2CCCO2)c2ccco2)cc1 (stereo not drawn)	7.08µM	5.01µM	.
CN(C)c1ccc(/C=N/NC(=O)c2ccccn2)cc1	?	.	/
COc1ccccc1OC(C)C(=O)Nc1ccccc1C(=O)NCc1cccnc1 (stereo not drawn)	.	.	/
CN1CCN(c2ccc(NC(=S)NC(=O)/C=C/c3ccco3)cc2)CC1	11.2µM	11.2µM	/
CSCC[C@H](NC(=O)[C@H](Cc1c[nH]c2ccccc12)NC(=O)CCNC(=O)OC(C)(C)C)C(=O)N[C@@H](CC(=O)O)C(=O)N[C@@H](Cc1ccccc1)C(N)=O	.	.	/
CC(C)C[C@H](NC(=O)c1nc[nH]c1C(=O)N[C@@H](CC(C)C)C(=O)OC(C)(C)C)C(=O)OCc1ccccc1	7.1µM	5µM	/
COC(=O)/C=C/C(C)=C/C=C/C(C)=C/C=C/C=C(C)/C=C/C=C(C)/C=C/C(=O)O	.	.	.
Clc1ccc(/C=N/Nc2nc(Cl)nc3ccccc23)cc1	?	.	.
